GIRK2 act: activators of NPY4-receptor-primed GIRK2 channels, summary, cell-based, HEK293, thallium flux | AID 1259324, 2017 | HEK293 GIRK2/NPY4 cells, thallium flux fluorescence | activation (% efficacy), % for hits at 37.5 µM | G protein-activated inward rectifier potassium channel 2 (Homo sapiens), P48051 | 34,000 tested, under 10 active;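 active = primary screen hit, no activity in plain HEK293 cells, and in GIRK2-only cells above 5% efficacy rising with concentration; inactive = the rest, including fluorescent compounds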;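 note: efficacy is normalized control-subtracted fluorescence 15 s after thallium addition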
Target sequence (P48051 whole entry, looked up): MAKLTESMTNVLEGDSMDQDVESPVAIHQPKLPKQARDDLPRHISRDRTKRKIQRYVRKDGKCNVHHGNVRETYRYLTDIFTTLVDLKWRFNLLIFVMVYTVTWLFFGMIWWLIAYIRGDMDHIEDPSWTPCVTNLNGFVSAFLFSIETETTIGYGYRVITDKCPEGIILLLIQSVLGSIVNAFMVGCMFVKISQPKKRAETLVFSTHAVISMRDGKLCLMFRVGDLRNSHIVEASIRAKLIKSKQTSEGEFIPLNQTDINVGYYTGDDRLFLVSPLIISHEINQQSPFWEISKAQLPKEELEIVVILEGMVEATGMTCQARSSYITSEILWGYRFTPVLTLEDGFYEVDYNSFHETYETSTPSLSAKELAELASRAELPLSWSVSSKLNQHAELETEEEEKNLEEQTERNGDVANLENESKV
AMPAR-TARP mod: modulators of GluA2-stargazin AMPA receptor complexes, primary screen, cell-based, membrane potential dye; HEK293 GluA2+stargazin, membrane potential dye (FDSS), glutamate EC50; hits were called plate by plate, in both directions; calls only at 30 µM; AID 1259245, 2017; 40,000 compounds, 3.5% hits;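 active = any of four per-well response measures lying three or more SD from its plate-wide compound average, in either direction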
An asterisk follows results filed as active; ! = not active in a repeat; [ ] = remark or other dose. The entries come from a sample that favours hits as a whole.

Screening CC(NC(=O)c1ccc(S(=O)(=O)N2CCOCC2)o1)c1ccccc1 (stereo not given) returned GIRK2 act inactive and AMPAR-TARP mod inactive.
Screening O=C(c1ncccn1)N1CCN(c2ncccn2)CC1 returned GIRK2 act inactive and AMPAR-TARP mod inactive.
`Cc1ccc(S(=O)(=O)NCc2ccccc2)c(C)c1N(C)S(=O)(=O)c1ccccc1` gave AMPAR-TARP mod inactive.
`CC1CC(C)CN(S(=O)(=O)c2c(F)cccc2F)C1` (stereo not given) gave AMPAR-TARP mod active.
For CN1C(=O)Cc2cc(NC(=O)Nc3ccc(Cl)c(Cl)c3)ccc21 the results were GIRK2 act inactive and AMPAR-TARP mod inactive.
`CCOc1ccc2ccccc2c1C(=O)NCC(c1ccc(OC)cc1)N1CCOCC1` (stereo not given) gave AMPAR-TARP mod active.
O=C(C1CC1)N1CCN(Cc2nnnn2-c2ccc(F)c(F)c2)CC1 was read as GIRK2 act inactive and AMPAR-TARP mod inactive.
For Cc1cccc(NS(=O)(=O)c2c(C)cc(C)c(N(C)S(C)(=O)=O)c2C)c1 the results were AMPAR-TARP mod inactive.
Screening C=CCN1CC(c2nc3ccccc3n2Cc2ccccc2Cl)CC1=O (stereo not given) returned AMPAR-TARP mod inactive.
Screening CCOc1nn(CC)cc1-c1nnc(SCC(=O)NC2CCCCC2)n1C returned GIRK2 act inactive and AMPAR-TARP mod inactive.
`COCCn1c(C(=O)Nc2ccccc2)cc2c(=O)n(C)c(=O)n(C)c21` gave GIRK2 act inactive and AMPAR-TARP mod inactive.
For Cc1ccc(NS(=O)(=O)c2ccc(Cl)s2)cc1N1CCCCC1=O the results were GIRK2 act inactive and AMPAR-TARP mod inactive.
CCN1CC(c2nc3ccccc3n2CC(=O)N2CCCCC2)CC1=O (stereo not given) was read as GIRK2 act inactive.
`O=C(Nc1cccc(-c2cnc3n2CCC3)c1)c1ccc2c(c1)OCO2` gave GIRK2 act inactive and AMPAR-TARP mod active.
`CCc1cccc2sc(N3CCN(C(=O)Cc4ccc(S(=O)(=O)CC)cc4)CC3)nc12` gave AMPAR-TARP mod active.
`COc1ccc(NC(=O)C(=O)c2cn(CC(=O)N3CCOCC3)c3ccccc23)cc1` gave AMPAR-TARP mod inactive.
O=C(N1CCC(Cn2cccn2)CC1)C1(c2cccs2)CCCC1 was read as GIRK2 act inactive and AMPAR-TARP mod inactive.
COc1cccc2sc(N(CCCN(C)C)C(=O)c3cc(C)nn3C)nc12 was read as GIRK2 act inactive and AMPAR-TARP mod inactive.
Screening CC1CCN(CC(O)COCCOc2ccc(Br)cc2)CC1 (stereo not given) returned GIRK2 act inactive and AMPAR-TARP mod active.
Screening O=S(=O)(NCCCN1CCOC(c2ccccc2)C1)c1ccc2c(c1)CCCC2 (stereo not given) returned GIRK2 act inactive.
Screening CC(=O)N1CCN(c2cc3c(cc2F)c(=O)c(C(=O)Nc2nccs2)cn3C2CC2)CC1 returned GIRK2 act inactive and AMPAR-TARP mod inactive.
For COc1ccc(C(=O)Nc2ccc(N3CCCCC3=O)c(OC)c2)c(OC)c1 the results were GIRK2 act inactive and AMPAR-TARP mod inactive.
COc1cc(/C=C/C(=O)N2CCC(C)CC2)ccc1OCc1ccccc1 was read as GIRK2 act inactive and AMPAR-TARP mod active!.
For COc1coc(C(=O)Nc2ccc(F)c(F)c2)cc1=O the results were GIRK2 act inactive and AMPAR-TARP mod active.
For O=C(CN1C(=O)c2ccccc2S1(=O)=O)N(Cc1ccccc1)c1ccccn1 the results were GIRK2 act inactive and AMPAR-TARP mod inactive.
`O=C(Nc1ccccc1[N+](=O)[O-])C1CCCN(c2ccc(-c3ccccc3)nn2)C1` (stereo not given) gave GIRK2 act inactive and AMPAR-TARP mod active.
`CCOc1cc(C)ccc1S(=O)(=O)N1CC(C)CC(C)C1` (stereo not given) gave AMPAR-TARP mod active.
For Cc1ccc(C)c(Cn2c(=O)c3c(nc4n(CCCN(C)C)c(C)c(C)n34)n(C)c2=O)c1 the results were GIRK2 act inactive and AMPAR-TARP mod inactive.
Screening COc1ccc2nc(N(CCN3CCOCC3)C(=O)c3nc4ccccc4s3)sc2c1 returned GIRK2 act inactive and AMPAR-TARP mod inactive.
Cc1ccc(Nc2cc(N3CCN(C(=O)c4ncccn4)CC3)nc(C)n2)cc1 was read as GIRK2 act inactive and AMPAR-TARP mod active.
COC(=O)c1ccccc1NC(=O)Cn1c(=O)c(CNc2ccccc2)cc2ccc(OC)cc21 was read as GIRK2 act inactive and AMPAR-TARP mod inactive.
COC(=O)c1ccc(C(c2c(O)cc(C)n(C)c2=O)c2c(O)cc(C)n(C)c2=O)cc1 was read as GIRK2 act inactive and AMPAR-TARP mod inactive.
COc1ccc(Nc2cc(C)nc(NCCNC(=O)c3cnccn3)n2)cc1 was read as GIRK2 act inactive and AMPAR-TARP mod active.
For O=C(CCCCn1c(=O)c2ccccc2n(CC(=O)NC2CCCCC2)c1=O)NCc1cccs1 the results were GIRK2 act inactive and AMPAR-TARP mod active.
Screening COc1ccc(-c2nc3scc(CCNS(=O)(=O)c4cc(F)ccc4F)n3n2)cc1OC returned AMPAR-TARP mod inactive.
`CCCN(CCC)S(=O)(=O)c1cc(C(C)C)c(C)cc1OC` gave AMPAR-TARP mod inactive.
Screening CCOc1cc(C(=O)NCc2ccsc2)cc(OCC)c1OCC returned GIRK2 act inactive and AMPAR-TARP mod inactive.
`Cc1ccc(OCC(O)Cn2c(N3CCCC3)nc3c2c(=O)n(C)c(=O)n3C)cc1C` (stereo not given) gave AMPAR-TARP mod inactive.
For O=C(Nc1nnc(CCS(=O)(=O)c2ccccc2)o1)c1cc2ccccc2o1 the results were GIRK2 act inactive and AMPAR-TARP mod inactive.
Screening CCCNC(=O)Cn1nc2c(c1NC(=O)CC1CCCC1)CSC2 returned GIRK2 act inactive and AMPAR-TARP mod active.
Screening COc1ccc(C2(CNS(=O)(=O)c3cccnc3)CCCC2)cc1 returned GIRK2 act inactive and AMPAR-TARP mod inactive.
Screening COc1cc(/C=C2\SC(=S)N(c3ccc(O)cc3)C2=O)cc(OC)c1OC returned AMPAR-TARP mod inactive.
Screening Cc1ccc(C(CNC(=O)NC2CCCCC2)N2CCOCC2)cc1 (stereo not given) returned GIRK2 act inactive and AMPAR-TARP mod active.
COc1cccc(C(=O)Nc2cc(C)nn2-c2nc3c(cnn3-c3cccc(C)c3C)c(=O)[nH]2)c1OC was read as GIRK2 act inactive.
For CCC(CC)C(=O)Nc1cc(C)nn1-c1nc2c(cnn2-c2cccc(C)c2)c(=O)[nH]1 the results were GIRK2 act inactive and AMPAR-TARP mod active.
`COc1cc(S(=O)(=O)NCCNc2cc(-n3cccn3)ncn2)c(C)cc1C` gave GIRK2 act inactive and AMPAR-TARP mod inactive.
Cc1ccc(S(=O)(=O)Nc2ccc3c(c2)N(S(=O)(=O)c2ccccc2)CCC3)cc1C was read as AMPAR-TARP mod inactive.
Screening COc1ccccc1Cc1noc(C2CN(CC(=O)NCc3ccccc3Cl)C2)n1 returned GIRK2 act inactive.
For CC(C(=O)Nc1cccc(Br)c1)N1C(=O)c2ccccc2S1(=O)=O (stereo not given) the results were GIRK2 act inactive and AMPAR-TARP mod active.
`O=C(CS(=O)(=O)c1ccc(Cl)s1)Nc1cccc(C(F)(F)F)c1` gave GIRK2 act inactive and AMPAR-TARP mod active.

Screening results as filed in PubChem BioAssay.
